Assay results published in PubChem BioAssay.
Unmarked numbers belong to inactive results. This is one part of the list. Activity calls are given as the source filed them. Rule as the data show it, unless noted: active = inhibition above about 36%; inactive = the rest.

Legend:
[1] = target: Nuclear receptor coactivator 3 (Homo sapiens) (UniProt Q9Y6Q9); assay: SRC3 coactivator transcriptional activity inhibitors, confirmation, cell-based, luminescence, quadruplicate (AID 588792;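 active = mean inhibition over 43.08%, the solvent-only control mean plus 3 SD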;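 also: 0% = DMSO treated cells and 100% = gossypol at 36 µM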); conditions: HEK293 GAL4-SRC3 luciferase reporter, at 3.6 µM, stronger effect = higher value
[2] = test system: transactivating tegument protein VP16 (Human herpesvirus 1), Gal4-VP16 luciferase reporter; assay: VP16 transactivation inhibitors, counter-screen for SRC3 inhibitor project, cell-based, luminescence, high throughput (AID 588794; in the data active = inhibition above about 30%); conditions: mammalian cells, VP16-driven luciferase reporter luminescence; at 3.6 µM; stronger effect = higher value
[3] = target: Nuclear receptor coactivator 1 (Homo sapiens) (UniProt Q15788); assay: SRC1 coactivator transcriptional activity inhibitors, confirmation, cell-based, luminescence, quadruplicate (AID 588820;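 active = mean inhibition above 46.68%, the untreated control wells mean plus 3 SD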;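 also: 0% = DMSO wells and 100% = gossypol 36 µM treated wells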); conditions: HEK293 GAL4-SRC1 luciferase reporter, at 3.6 µM, stronger effect = higher value
[4] = VP16 transactivation inhibitors, counter-screen for SRC1 inhibitor project, cell-based, luminescence, high throughput (AID 588824; in the data active = inhibition above about 25%); conditions: cell-based VP16 transactivation luciferase luminescence; at 3.6 µM; stronger effect = higher value
[5] = test system: transactivating tegument protein VP16 (Human herpesvirus 1); assay: VP16 transactivation reporter inhibitors, counter-screen for SRC2 inhibitor project, cell-based, luminescence, single concentration (AID 652007); conditions: cell-based VP16 transactivation luciferase reporter, at 8.9 µM, stronger effect = higher value
[6] = target: Nuclear receptor coactivator 2 (Homo sapiens) (UniProt Q15596); assay: SRC2 coactivator transcriptional activity inhibitors, confirmation, cell-based, luminescence, HEK293, triplicate (AID 652008;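 active = mean inhibition above 46.5%, the solvent-only control mean plus 3 SD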;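 also: 0% = DMSO-treated cells and 100% = Gossypol at 36 µM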); conditions: HEK293 GAL4-SRC2 luciferase reporter, at 8.9 µM, stronger effect = higher value
[7] = Gal4-VP16 luciferase reporter inhibitors, counter-screen for COUP-TFII antagonist project, cell-based, luminescence, HEK293 (AID 687007; in the data active = inhibition above about 13%); conditions: at 8.5 µM, stronger effect = higher value
[8] = target: COUP transcription factor 2 (Homo sapiens) (UniProt P24468); assay: NR2F2 transcriptional activity inhibitors, confirmation, cell-based, luciferase reporter, HEK293, triplicate (AID 687008;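 active = mean inhibition over three repeats above a set limit taken from the earlier primary screen, cut at about 38% in these data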;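 also: 100% = cells given the luciferase reporter alone without the COUP-TF2 vector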); conditions: HEK293 NGFI-A luciferase reporter, luminescence; at 8.5 µM; stronger effect = higher value
COUP transcription factor 2 (Homo sapiens), sequence (P24468 whole entry, looked up): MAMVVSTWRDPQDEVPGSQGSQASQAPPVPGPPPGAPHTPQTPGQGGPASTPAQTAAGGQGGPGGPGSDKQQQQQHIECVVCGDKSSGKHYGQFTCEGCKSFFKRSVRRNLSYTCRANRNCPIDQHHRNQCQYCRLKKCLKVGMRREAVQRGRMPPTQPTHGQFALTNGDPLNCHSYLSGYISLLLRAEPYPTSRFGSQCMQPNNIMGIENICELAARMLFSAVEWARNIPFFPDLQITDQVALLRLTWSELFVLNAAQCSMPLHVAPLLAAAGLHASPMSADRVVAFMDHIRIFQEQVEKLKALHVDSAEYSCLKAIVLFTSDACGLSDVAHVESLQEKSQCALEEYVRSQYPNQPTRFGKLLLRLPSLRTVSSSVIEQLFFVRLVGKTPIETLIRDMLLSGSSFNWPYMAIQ

Nuclear receptor coactivator 3 (Homo sapiens), sequence (Q9Y6Q9 whole entry, looked up, the tested form may be a part): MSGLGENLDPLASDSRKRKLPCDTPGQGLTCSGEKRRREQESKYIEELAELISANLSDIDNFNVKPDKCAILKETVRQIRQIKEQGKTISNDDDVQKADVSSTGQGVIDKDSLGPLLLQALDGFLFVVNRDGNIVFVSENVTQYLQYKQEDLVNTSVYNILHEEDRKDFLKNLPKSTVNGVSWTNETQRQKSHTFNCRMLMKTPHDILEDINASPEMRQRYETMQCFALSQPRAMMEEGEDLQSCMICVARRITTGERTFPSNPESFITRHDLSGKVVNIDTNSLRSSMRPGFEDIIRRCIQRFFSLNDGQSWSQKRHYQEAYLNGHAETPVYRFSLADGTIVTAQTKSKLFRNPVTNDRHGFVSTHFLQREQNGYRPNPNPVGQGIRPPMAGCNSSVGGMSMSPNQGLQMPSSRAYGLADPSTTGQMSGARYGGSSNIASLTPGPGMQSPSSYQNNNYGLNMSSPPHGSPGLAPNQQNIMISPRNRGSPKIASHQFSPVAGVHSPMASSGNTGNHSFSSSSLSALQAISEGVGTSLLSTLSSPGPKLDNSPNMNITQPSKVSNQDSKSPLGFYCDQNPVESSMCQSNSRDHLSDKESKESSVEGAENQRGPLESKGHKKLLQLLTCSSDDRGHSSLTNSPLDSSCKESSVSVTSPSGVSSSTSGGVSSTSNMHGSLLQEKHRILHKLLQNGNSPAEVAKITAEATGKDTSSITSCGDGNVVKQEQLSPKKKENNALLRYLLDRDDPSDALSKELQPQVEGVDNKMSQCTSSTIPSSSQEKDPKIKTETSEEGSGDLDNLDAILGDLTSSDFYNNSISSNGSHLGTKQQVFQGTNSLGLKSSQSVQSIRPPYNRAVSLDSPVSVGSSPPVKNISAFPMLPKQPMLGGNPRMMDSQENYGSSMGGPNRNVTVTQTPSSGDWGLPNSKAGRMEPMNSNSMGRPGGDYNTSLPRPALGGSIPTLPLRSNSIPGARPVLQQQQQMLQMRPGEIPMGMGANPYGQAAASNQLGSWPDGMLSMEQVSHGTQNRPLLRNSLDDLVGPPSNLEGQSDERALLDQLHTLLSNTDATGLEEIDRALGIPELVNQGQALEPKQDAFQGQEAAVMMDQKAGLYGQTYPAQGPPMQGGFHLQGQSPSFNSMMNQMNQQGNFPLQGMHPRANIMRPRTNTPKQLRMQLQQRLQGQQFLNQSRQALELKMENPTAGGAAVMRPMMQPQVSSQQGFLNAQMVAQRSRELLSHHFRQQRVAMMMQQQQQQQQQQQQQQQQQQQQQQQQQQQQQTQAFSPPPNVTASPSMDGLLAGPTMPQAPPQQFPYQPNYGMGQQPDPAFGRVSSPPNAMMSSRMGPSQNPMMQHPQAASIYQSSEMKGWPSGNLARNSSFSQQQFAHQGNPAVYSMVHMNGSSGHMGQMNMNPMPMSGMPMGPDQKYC
Nuclear receptor coactivator 1 (Homo sapiens), sequence (Q15788 whole entry, looked up, the tested form may be a part): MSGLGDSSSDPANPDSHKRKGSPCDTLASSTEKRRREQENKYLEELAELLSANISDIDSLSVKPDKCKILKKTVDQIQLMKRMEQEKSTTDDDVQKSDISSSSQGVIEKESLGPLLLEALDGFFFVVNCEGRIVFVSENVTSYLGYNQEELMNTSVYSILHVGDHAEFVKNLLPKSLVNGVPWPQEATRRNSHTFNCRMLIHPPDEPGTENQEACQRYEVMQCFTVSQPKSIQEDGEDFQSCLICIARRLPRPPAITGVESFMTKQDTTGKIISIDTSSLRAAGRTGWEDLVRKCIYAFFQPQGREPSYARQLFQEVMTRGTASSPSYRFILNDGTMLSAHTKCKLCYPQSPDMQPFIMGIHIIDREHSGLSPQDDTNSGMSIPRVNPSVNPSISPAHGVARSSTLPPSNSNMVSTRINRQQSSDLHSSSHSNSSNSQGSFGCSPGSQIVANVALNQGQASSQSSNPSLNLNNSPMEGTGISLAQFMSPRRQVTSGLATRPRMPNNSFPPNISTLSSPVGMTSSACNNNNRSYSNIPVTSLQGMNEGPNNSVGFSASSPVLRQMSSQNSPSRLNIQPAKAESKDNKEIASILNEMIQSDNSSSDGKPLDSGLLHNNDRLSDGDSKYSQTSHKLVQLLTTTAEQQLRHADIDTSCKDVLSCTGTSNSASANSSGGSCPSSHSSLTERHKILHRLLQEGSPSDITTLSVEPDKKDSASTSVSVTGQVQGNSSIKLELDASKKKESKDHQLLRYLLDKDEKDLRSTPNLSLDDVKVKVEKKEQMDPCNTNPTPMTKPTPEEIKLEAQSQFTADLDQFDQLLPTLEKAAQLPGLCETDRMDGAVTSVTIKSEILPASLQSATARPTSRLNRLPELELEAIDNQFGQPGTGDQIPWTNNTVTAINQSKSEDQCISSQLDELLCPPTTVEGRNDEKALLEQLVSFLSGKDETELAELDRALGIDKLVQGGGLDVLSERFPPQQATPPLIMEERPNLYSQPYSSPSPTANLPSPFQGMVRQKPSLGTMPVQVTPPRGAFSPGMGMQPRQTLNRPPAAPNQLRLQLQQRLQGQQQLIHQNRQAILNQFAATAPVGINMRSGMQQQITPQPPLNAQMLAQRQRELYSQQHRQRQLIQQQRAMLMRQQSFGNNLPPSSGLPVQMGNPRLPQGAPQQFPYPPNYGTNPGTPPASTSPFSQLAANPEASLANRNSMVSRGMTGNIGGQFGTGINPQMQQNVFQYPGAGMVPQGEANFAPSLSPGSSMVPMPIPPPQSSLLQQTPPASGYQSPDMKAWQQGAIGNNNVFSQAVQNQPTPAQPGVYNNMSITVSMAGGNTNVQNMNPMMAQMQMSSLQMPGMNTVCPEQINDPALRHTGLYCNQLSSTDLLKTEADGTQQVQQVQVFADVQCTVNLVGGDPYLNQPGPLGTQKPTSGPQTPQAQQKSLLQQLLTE
Nuclear receptor coactivator 2 (Homo sapiens), sequence (Q15596 whole entry, looked up, the tested form may be a part): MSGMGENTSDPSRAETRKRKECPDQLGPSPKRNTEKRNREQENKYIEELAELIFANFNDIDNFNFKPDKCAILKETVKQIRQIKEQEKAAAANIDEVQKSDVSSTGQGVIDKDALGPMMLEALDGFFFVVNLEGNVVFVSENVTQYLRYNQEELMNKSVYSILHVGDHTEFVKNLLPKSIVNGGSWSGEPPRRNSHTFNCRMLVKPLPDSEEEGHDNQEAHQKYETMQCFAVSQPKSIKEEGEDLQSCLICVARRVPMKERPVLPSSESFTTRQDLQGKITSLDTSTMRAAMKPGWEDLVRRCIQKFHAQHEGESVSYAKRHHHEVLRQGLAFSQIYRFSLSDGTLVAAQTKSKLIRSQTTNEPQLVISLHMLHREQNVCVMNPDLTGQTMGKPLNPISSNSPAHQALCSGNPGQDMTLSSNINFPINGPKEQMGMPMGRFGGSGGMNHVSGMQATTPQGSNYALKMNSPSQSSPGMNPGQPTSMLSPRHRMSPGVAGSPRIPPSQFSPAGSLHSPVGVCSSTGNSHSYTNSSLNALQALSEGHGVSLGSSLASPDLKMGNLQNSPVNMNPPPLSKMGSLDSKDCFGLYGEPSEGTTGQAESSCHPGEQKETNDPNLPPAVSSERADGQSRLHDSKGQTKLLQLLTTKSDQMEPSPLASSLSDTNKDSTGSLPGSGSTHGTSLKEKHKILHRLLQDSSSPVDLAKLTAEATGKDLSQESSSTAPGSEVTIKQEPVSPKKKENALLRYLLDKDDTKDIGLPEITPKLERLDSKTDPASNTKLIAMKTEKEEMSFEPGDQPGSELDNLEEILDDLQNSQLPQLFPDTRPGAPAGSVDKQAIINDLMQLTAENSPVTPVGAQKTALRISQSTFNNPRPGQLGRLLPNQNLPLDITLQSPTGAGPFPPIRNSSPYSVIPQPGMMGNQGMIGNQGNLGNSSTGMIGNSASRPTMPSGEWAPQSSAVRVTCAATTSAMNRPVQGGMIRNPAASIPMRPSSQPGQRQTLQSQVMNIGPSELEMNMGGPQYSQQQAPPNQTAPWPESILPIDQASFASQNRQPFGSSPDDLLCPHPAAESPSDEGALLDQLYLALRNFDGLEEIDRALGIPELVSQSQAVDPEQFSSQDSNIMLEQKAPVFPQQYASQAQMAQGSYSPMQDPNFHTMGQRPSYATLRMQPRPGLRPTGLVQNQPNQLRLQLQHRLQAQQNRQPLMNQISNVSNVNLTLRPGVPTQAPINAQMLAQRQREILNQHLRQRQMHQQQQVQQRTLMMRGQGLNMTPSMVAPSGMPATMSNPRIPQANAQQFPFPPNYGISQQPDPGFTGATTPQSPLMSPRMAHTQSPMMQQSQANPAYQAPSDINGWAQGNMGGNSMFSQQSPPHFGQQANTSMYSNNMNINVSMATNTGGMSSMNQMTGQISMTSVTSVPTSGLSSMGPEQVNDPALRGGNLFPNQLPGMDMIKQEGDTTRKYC

| Structure (SMILES) | inhibition [1] | inhibition [2] | inhibition [3] | inhibition [4] | inhibition [5] | inhibition [6] | inhibition [7] | inhibition [8] |
| --- | --- | --- | --- | --- | --- | --- | --- | --- |
| CC(C)(CO)CNc1ccn2nccc2n1 | 49.3% (active) | 35.4% (active) | 67.4% (active) | 41% (active) | -7.15% | 27.5% | – | – |
| COc1ccc(-c2cc3nc(C)n(N)c(=O)c3s2)cc1 | 57.6% (active) | 41.7% (active) | 19.4% | 39.4% (active) | 72% (active) | 83.8% (active) | – | – |
| CC(C)c1ccc(/C=C2\SC(=S)N(CCC(=O)N3CCCCC3CCO)C2=O)cc1 (stereo not drawn) | 23.5% | -27.8% | 10.1% | -48.1% | -75% | 76.4% (active) | – | – |
| O=C(CCCN1C(=O)/C(=C/c2ccccc2Cl)SC1=S)NNC(=O)c1ccc(Cl)cc1Cl | 55% (active) | 32.6% (active) | 37.1% | 33% (active) | 76.7% (active) | 92.4% (active) | – | – |
| CC(=C/c1ccccc1)/C=N/n1c(-c2ccncc2)n[nH]c1=S | 71.2% (active) | 45.2% (active) | 66.1% (active) | 51.6% (active) | 6.14% | 45% | – | – |
| CCOc1ccc(Nc2ncnc3ccc([N+](=O)[O-])cc23)cc1 | 70% (active) | 43.6% (active) | 65.8% (active) | 53.7% (active) | -19.7% | 47.4% (active) | – | – |
| CC1CCCCN1c1ncnc(N)c1[N+](=O)[O-] (stereo not drawn) | 61.7% (active) | 35.2% (active) | 50.6% (active) | 36.8% (active) | 4.43% | 44.8% | – | – |
| O=C(CC(Nc1ccc(Cl)cc1Cl)C(=O)O)c1ccccc1 (stereo not drawn) | 52.3% (active) | 18.1% | -4.19% | -13.2% | 18.8% | 57.9% (active) | – | – |
| CN(C)c1ccc(C(=S)Nc2ccccc2)cc1 | 39.1% | 13.3% | -21.5% | -24.4% | -5.11% | 51.1% (active) | – | – |
| COc1ccc(-c2cn[nH]c2-c2ccc(OC)cc2O)cc1 | 54.6% (active) | 26.5% | 46.3% | 29.9% (active) | 2.11% | 25.8% | – | – |
| Clc1ccc(-c2csc(=Nc3cccnc3)n2CCCn2ccnc2)cc1Cl | 53.9% (active) | 35.4% (active) | 49.7% (active) | 39% (active) | 15.6% | 63.7% (active) | – | – |
| COc1ccc(C(=O)C(CN2CCOCC2)c2ccccc2)cc1 (stereo not drawn) | 1.7% | 20.9% | 0.8% | 20.6% | 6.4% | 35% | – | – |
| Cc1cc(/C=N/Nc2ncnc(N)c2[N+](=O)[O-])c(C)n1-c1ccccc1 | 26% | 12.4% | -28.1% | -10.1% | 23.9% | 61.2% (active) | – | – |
| CCOc1cc(CNc2ccc3c(c2)OCCO3)cc(Br)c1OCC | 25.4% | 20.9% | -11.6% | 20.8% | -27.7% | -1.58% | – | – |
| COc1ccc(/C=C2/SC(=S)N(CCC(=O)O)C2=O)cc1 | 34.8% | 4.06% | 23% | 0.23% | -21.3% | 85.1% (active) | – | – |
| CCN(CC)c1ccc(/C=N/NC(=O)c2nnn(-c3nonc3N)c2C(C)C)c(O)c1 | 77.3% (active) | 72.6% (active) | 68.7% (active) | 65.5% (active) | -10.2% | 29.9% | – | – |
| COc1ccc(-n2c(C)c([N+](=O)[O-])c3ccc(O)c(CN(C)C)c32)cc1 | 84.5% (active) | 61.8% (active) | 73.1% (active) | 61.4% (active) | 24.3% | 52% (active) | – | – |
| O=C(CN1C(=O)c2ccccc2S1(=O)=O)N1CCc2ccccc21 | 60.5% (active) | 60.9% (active) | 40.8% | 65.1% (active) | 65.5% (active) | 85.9% (active) | 65.9% (active) | 74.9% (active) |
| Cc1nnc(-c2ccccc2)c(=O)n1/N=C/c1c(O)ccc2ccccc12 | 40.6% | 55% (active) | 57% (active) | 62.6% (active) | -12.9% | 23.1% | – | – |
| Cn1cc(C(=O)N/N=C/c2c(O)ccc3ccccc23)ccc1=O | 52.8% (active) | 42.4% (active) | 49.5% (active) | 44% (active) | -10.3% | 26.8% | – | – |
| COc1ccc(/C=C2/SC(=S)N(CCCC(=O)Nc3ccccc3C(=O)O)C2=O)cc1 | 22% | 11.6% | -7.34% | 7.32% | 66.5% (active) | 72.3% (active) | – | – |

| Structure (SMILES) | inhibition [1] | inhibition [2] | inhibition [3] | inhibition [4] | inhibition [5] | inhibition [6] | inhibition [7] | inhibition [8] |
| --- | --- | --- | --- | --- | --- | --- | --- | --- |
| CCC(=O)NC(c1ccc(C)cc1)c1ccc2cccnc2c1O (stereo not drawn) | 55.7% (active) | 38.1% (active) | 45.3% | 53.4% (active) | -3.42% | 24.4% | – | – |
| O=C1C=CC(=C(c2ccc(O)cc2)c2ccc(O)cc2)C=C1 | 71.2% (active) | 47.5% (active) | 54% (active) | 46.8% (active) | 26.8% | 27.1% | – | – |
| CCc1ccc(/C=C2\SC(=S)N(CCCC(=O)NCCCN3CCOCC3)C2=O)cc1 | 42.4% | 21.1% | 35.1% | 8.83% | 82.6% (active) | 93.6% (active) | – | – |
| COc1ccc(N(C(=O)CCl)C(C(=O)NC2CCCCC2)c2cccnc2)cc1 (stereo not drawn) | 75.7% (active) | 56.5% (active) | 38.8% | 51.5% (active) | 68.8% (active) | 69% (active) | – | – |
| O=C(CCCc1nc(-c2ccccc2Cl)no1)NC1CCCC1 | 36.4% | -6.22% | 22.9% | -0.83% | 26.2% | 92.2% (active) | – | – |
| COc1ccc(-c2cc(=O)oc3c(C)c(O)ccc23)cc1 | 49.4% (active) | 39.7% (active) | 50.3% (active) | 26.4% (active) | -7.99% | 23.3% | – | – |
| COc1cc(SC)ccc1C(=O)Nc1nc(C)cs1 | 15.6% | 15.1% | -68.3% | 14.8% | 50.1% (active) | 75.4% (active) | 46.4% (active) | 69.1% (active) |
| O=C(CCl)N(C1CCCC1)C1CCS(=O)(=O)C1 (stereo not drawn) | 71.6% (active) | 42.4% (active) | 58.3% (active) | 38.2% (active) | 30.6% | 63.6% (active) | – | – |
| COCCn1c(C)cc(C(=O)COc2ccc(C)nc2[N+](=O)[O-])c1C | 24.8% | 1.88% | 12.1% | -5.22% | 23.8% | 59.5% (active) | – | – |
| Cc1ccc(C)c(N2CCN(C(=O)CCS(=O)(=O)c3ccc4c(c3)NC(=O)CO4)CC2)c1 | -1.43% | 16.3% | -0.57% | 17.9% | 3.15% | 15.3% | – | – |
| NC(=O)c1sc2nc3c(c(-c4ccccc4)c2c1N)CCC3 | 77.1% (active) | 54.8% (active) | 72.8% (active) | 49.3% (active) | 12.9% | 51% (active) | 18.6% (active) | 31.9% |
| O=C(c1cncc(Br)c1)N1CCc2ccccc2C1 | 46.3% (active) | 33.3% (active) | 46.3% | 29.3% (active) | 1.4% | 15.9% | – | – |
| Nc1ncnc(N2CCc3ccccc32)c1[N+](=O)[O-] | 85.4% (active) | 61.3% (active) | 75.9% (active) | 61.2% (active) | 9.34% | 55.2% (active) | – | – |
| CC1(Cc2cccc(F)c2)C(=O)Nc2ccc(-c3cccnc3)cc21 (stereo not drawn) | 66.8% (active) | 49.2% (active) | 65% (active) | 49% (active) | 8.45% | 56% (active) | – | – |
| Cc1ccccc1C(=O)N1CCN(c2ccc(NC(=O)CSc3ccc(Cl)cc3)cc2)CC1 | 46.2% (active) | 45.8% (active) | 46.8% (active) | 38.8% (active) | 18.4% | 51.5% (active) | – | – |
| C=CCN(CC=C)c1ncnc2[nH]ncc12 | 71.4% (active) | 50.9% (active) | 53.9% (active) | 45.2% (active) | -8.17% | 34.4% | – | – |
| Oc1ccc(Nc2ncnc3scc(-c4ccccc4)c23)cc1 | 38.6% | 35.8% (active) | 41% | 31.3% (active) | -10.2% | 57.6% (active) | – | – |
| C=CC[n+]1c(-c2ccc(C)cc2)csc1Nc1ccc(NC(C)=O)cc1 | 29.6% | -12.8% | 4.13% | -3.13% | 62.2% (active) | 86.8% (active) | – | – |
| CCc1nc(N)nc(N)c1-c1ccc(Cl)c([N+](=O)[O-])c1 | 56.7% (active) | 24.9% | 58.2% (active) | 25% | 28.1% | 24.5% | – | – |
| Nc1ccccc1Nc1cccc(C(F)(F)F)c1 | 25.9% | 18.6% | -6.37% | 13.5% | 6.37% | 43.7% | – | – |
| O=C(CCl)NC(Cc1ccccc1)c1ccccc1 (stereo not drawn) | 52.5% (active) | 14.2% | 24.6% | 6.41% | 32.8% | 47.5% (active) | – | – |
